Active and inactive are the calls of the source. How the source made its calls: active means hit-call score of the fitted dose curve at least 0.9, where 1 is the maximum; inactive means score below 0.9.
Columns and labels:
[1] = ATG_GRE_CIS: Attagene CIS-FACTORIAL HepG2 Assay for human Glucocorticoid Response Elements (GRE) (AID 2282947); conditions: HepG2 GRE cis-reporter, Attagene multiplex mRNA; actives raise or lower the signal
Summary of the method: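 Assay uses human hepatoma HepG2 cells transfected with cis-promoter reporter units, exposed 24 h. mRNA from reporters detected by RT-PCR plus capillary electrophoresis; DMSO serves as negative control and baseline.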

[2] = ATG_ISRE_CIS: Attagene CIS-FACTORIAL HepG2 Assay for human Interferon Regulatory Factor 1 (IRF1) binding to an Interferon-Stimulated Response Element (ISRE) (AID 2282948); conditions: HepG2 ISRE cis-reporter (Attagene), mRNA transcription readout; actives raise or lower the signal
Summary of the method: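 Cell-based cis-reporter assay; HepG2; 24 h exposure; reporter mRNA by RT-PCR plus capillary electrophoresis fluorescence; activity in either direction scored relative to DMSO.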

[3] = ATG_M_32_CIS: Attagene CIS-FACTORIAL HepG2 Assay for M32 Transcription Factor (Internal Marker) (AID 2282949); conditions: HepG2 Attagene cis-factorial M32 reporter, mRNA; actives raise or lower the signal;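 further: background control marker of the multiplexed CIS panel rather than a real target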
Summary of the method: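 Internal background marker read-out: RT-PCR/capillary electrophoresis fluorescence of reporter transcripts from transiently transfected HepG2 cells after 24 h chemical exposure. Activity fitted bidirectionally relative to DMSO negative control.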

[4] = ATG_M_06_CIS: Attagene CIS-FACTORIAL HepG2 Assay for M06 Transcription Factor (Internal Marker) (AID 2282950); conditions: HepG2 Attagene CIS-FACTORIAL M06 internal marker reporter; actives raise or lower the signal
Summary of the method: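 HepG2 cells transiently transfected with cis-regulated multiple reporter transcription units were exposed to chemical for 24 h; reporter mRNA was quantified by RT-PCR, 6-FAM primer labelling, HpaI digestion and capillary electrophoresis, fitted bidirectionally against DMSO.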

[5] = biological target: Hypoxia-inducible factor 1-alpha (Homo sapiens) (UniProt Q16665); assay: ATG_HIF1a_CIS: Attagene CIS-FACTORIAL HepG2 Assay for human Hypoxia Inducible Factor 1 (HIF1A) (AID 2282951); conditions: HepG2 Attagene cis-factorial HIF1a reporter transcription; actives raise or lower the signal
Chain of Hypoxia-inducible factor 1-alpha (Homo sapiens) (Q16665 whole entry, looked up): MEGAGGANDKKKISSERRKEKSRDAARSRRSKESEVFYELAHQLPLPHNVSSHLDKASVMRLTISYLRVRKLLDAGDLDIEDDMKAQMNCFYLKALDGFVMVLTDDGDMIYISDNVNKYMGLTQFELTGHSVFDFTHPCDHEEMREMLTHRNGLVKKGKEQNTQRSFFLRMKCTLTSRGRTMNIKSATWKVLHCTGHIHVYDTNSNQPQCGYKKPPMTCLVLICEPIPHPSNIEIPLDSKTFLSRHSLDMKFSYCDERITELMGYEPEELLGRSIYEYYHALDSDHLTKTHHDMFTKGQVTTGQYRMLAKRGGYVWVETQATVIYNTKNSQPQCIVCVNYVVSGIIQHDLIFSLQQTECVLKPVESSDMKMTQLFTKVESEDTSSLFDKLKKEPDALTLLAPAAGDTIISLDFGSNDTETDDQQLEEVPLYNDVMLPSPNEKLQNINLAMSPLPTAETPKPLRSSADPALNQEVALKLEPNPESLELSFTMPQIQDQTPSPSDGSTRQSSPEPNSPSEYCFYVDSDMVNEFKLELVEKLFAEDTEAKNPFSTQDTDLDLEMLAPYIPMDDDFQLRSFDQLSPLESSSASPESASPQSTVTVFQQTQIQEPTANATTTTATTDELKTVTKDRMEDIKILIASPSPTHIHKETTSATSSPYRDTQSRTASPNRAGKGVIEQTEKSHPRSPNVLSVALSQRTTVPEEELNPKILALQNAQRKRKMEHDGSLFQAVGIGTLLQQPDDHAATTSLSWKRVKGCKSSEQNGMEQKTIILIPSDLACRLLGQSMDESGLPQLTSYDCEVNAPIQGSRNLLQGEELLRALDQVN
Summary of the method: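 HepG2, transient cis-reporter library, 24 h dosing. RNA → RT (oligo dT) → PCR → 6-FAM primer extension → HpaI → CE. Bidirectional curve fit vs DMSO.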

[6] = biological target: Hepatocyte nuclear factor 6 (Homo sapiens) (UniProt Q9UBC0); assay: ATG_HNF6_CIS: Attagene CIS-FACTORIAL HepG2 Assay for human Hepatocyte Nuclear Factor 6 (HNF6) (AID 2282952); conditions: HepG2 Attagene cis-factorial HNF6 reporter transcription; actives raise or lower the signal
Chain of Hepatocyte nuclear factor 6 (Homo sapiens) (Q9UBC0 whole entry, looked up): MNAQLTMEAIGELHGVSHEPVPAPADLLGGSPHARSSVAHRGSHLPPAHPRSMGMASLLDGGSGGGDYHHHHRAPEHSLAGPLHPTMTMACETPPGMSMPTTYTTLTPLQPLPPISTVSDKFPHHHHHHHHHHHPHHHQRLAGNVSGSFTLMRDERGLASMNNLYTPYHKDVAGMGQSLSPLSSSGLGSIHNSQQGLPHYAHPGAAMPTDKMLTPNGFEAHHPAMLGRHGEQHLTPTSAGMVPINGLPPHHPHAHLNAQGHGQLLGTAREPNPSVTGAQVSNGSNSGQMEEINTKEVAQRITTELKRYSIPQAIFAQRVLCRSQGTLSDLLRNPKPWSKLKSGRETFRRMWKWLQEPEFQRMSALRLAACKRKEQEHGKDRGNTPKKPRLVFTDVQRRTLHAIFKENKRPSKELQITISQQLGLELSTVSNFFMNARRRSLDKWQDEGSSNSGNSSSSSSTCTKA
Summary of the method: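 HepG2 cells transiently transfected with cis-element-driven multiple reporter transcription units, dosed 24 h; reporter mRNA quantified by RT-PCR, FAM primer extension, HpaI digestion and capillary electrophoresis; bidirectional fit versus DMSO baseline.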

[7] = biological target: Heat shock factor protein 1 (Homo sapiens) (UniProt Q00613); assay: ATG_HSE_CIS: Attagene CIS-FACTORIAL HepG2 Assay for human Heat Shock Transcription Factor 1 (HSE) (AID 2282953); conditions: HepG2 HSE cis-reporter, Attagene RNA transcription; actives raise or lower the signal
Chain of Heat shock factor protein 1 (Homo sapiens) (Q00613 whole entry, looked up): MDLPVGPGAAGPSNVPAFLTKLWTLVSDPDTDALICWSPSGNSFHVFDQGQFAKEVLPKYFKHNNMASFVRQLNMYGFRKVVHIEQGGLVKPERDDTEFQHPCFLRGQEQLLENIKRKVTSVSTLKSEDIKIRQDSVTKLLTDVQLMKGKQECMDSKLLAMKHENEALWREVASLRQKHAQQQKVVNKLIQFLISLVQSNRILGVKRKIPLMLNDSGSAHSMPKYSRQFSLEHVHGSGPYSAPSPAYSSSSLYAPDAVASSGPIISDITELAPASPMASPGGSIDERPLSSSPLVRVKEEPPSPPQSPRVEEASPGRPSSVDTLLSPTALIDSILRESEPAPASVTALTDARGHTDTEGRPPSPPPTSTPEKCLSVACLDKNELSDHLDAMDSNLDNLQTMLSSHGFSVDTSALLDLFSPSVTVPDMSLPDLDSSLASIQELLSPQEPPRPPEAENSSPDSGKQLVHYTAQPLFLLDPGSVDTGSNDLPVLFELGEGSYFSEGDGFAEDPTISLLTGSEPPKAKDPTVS
Summary of the method: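 HepG2 cells transiently transfected with multiple reporter transcription units under cis-regulatory promoter control, measuring endogenous transcription factor activity. After 24 h chemical exposure, reporter mRNA quantified by RT-PCR, fluorescent labelling, HpaI digestion and capillary electrophoresis; bidirectional fit versus DMSO.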

[8] = ATG_MRE_CIS: Attagene CIS-FACTORIAL HepG2 Assay for human Metal Responsive Element (MRE) (AID 2282954); conditions: HepG2 MRE cis-reporter transcription, Attagene multiplex; actives raise or lower the signal
Summary of the method: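 After a 24 h chemical exposure, transiently transfected HepG2 cells yield RNA whose reporter sequences are amplified, FAM-labelled and sized by capillary electrophoresis. Curves are fitted bidirectionally relative to DMSO.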

[9] = biological target: Paired box protein Pax-6 (Homo sapiens) (UniProt P26367); assay: ATG_Pax6_CIS: Attagene CIS-FACTORIAL HepG2 Assay for human Paired Box 6 (PAX6) (AID 2282956); conditions: HepG2 CIS-FACTORIAL PAX6 reporter transcription, RNA readout; actives raise or lower the signal
Chain of Paired box protein Pax-6 (Homo sapiens) (P26367 whole entry, looked up): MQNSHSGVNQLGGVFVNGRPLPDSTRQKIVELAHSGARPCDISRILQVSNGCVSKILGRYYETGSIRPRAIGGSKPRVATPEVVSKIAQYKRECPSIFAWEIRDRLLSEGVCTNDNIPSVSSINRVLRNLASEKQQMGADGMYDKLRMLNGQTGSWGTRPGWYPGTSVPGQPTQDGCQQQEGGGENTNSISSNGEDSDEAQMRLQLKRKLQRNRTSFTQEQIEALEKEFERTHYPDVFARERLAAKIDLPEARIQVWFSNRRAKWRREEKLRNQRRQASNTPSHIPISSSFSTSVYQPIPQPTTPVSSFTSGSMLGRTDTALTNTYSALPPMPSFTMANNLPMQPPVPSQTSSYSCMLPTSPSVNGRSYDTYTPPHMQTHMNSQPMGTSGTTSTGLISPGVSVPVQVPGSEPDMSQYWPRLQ
Summary of the method: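 Multiplexed cis-reporter HepG2 system; 24 h treatment; reporter mRNA read by RT-PCR/CE fluorescence; bidirectional fit vs DMSO.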

[10] = ATG_PXRE_CIS: Attagene CIS-FACTORIAL HepG2 Assay for human Pregnane X Receptor Element (PXRE) (AID 2282957); conditions: HepG2 Attagene CIS-FACTORIAL PXRE reporter, mRNA; actives raise or lower the signal
Summary of the method: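 HepG2 cells transiently transfected with cis-regulated multiple reporter transcription units; endogenous factor activity measured as reporter mRNA 24 h after dosing. RT-PCR, fluorescent primer extension, HpaI digestion, capillary electrophoresis; bidirectional fit versus DMSO baseline.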

[11] = ATG_PPRE_CIS: Attagene CIS-FACTORIAL HepG2 Assay for human Peroxisome Proliferator-activated Response Element (PPRE) (AID 2282958); conditions: HepG2 PPRE cis-element reporter, Attagene transcription factor profiling; actives raise or lower the signal
Summary of the method: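 Transcript-level reporter induction in transfected HepG2 cells after 24 h chemical exposure, quantified by fluorescence from RT-PCR products separated by capillary electrophoresis.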

[12] = ATG_RORE_CIS: Attagene CIS-FACTORIAL HepG2 Assay for human RAR-related Orphan Receptor Element (RORE) (AID 2282959); conditions: HepG2 Attagene cis-factorial RORE reporter, mRNA; actives raise or lower the signal
Summary of the method: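 Multiplexed reporter assay measuring mRNA induction from a cis promoter element in transiently transfected HepG2 cells after 24 h treatment. Detection via RT-PCR and capillary electrophoresis fluorescence; DMSO serves as baseline.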

[13] = ATG_Sox_CIS: Attagene CIS-FACTORIAL HepG2 Assay for human SRY-box transcription factor (SOX) (AID 2282960); conditions: HepG2 Attagene cis-factorial SOX reporter, mRNA; actives raise or lower the signal
Summary of the method: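 Cells were transfected with reporter constructs under cis-regulatory promoters, then exposed to chemicals for 24 h. Reporter transcripts were quantified by fluorescence after RT-PCR and capillary electrophoresis; activity was fitted in both directions against DMSO.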

[14] = biological target: Transcription factor Sp1 (Homo sapiens) (UniProt P08047); assay: ATG_Sp1_CIS: Attagene CIS-FACTORIAL HepG2 Assay for human Specificity Protein 1 (Sp1) (AID 2282961); conditions: HepG2 Sp1 cis-reporter transcription, actives raise or lower the signal
Chain of Transcription factor Sp1 (Homo sapiens) (P08047 whole entry, looked up): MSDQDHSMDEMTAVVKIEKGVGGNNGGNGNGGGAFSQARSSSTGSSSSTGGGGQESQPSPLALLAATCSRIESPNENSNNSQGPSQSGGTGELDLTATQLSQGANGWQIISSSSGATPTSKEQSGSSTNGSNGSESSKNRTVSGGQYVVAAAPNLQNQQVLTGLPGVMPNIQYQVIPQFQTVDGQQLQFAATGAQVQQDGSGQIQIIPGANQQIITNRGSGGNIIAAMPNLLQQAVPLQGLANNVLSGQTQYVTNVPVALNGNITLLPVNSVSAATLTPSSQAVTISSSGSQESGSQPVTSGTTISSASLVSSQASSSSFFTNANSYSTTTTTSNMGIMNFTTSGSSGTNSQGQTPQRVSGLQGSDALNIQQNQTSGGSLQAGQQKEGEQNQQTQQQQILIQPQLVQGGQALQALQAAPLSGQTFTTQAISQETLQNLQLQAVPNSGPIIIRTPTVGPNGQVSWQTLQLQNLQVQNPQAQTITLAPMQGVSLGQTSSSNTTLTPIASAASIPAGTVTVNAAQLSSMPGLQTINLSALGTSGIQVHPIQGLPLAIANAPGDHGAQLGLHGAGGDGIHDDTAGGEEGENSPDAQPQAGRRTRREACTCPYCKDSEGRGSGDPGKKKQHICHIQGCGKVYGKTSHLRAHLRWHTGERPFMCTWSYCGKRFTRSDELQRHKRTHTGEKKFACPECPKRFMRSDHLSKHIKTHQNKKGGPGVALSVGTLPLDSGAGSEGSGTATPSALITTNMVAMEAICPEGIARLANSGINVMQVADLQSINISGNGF
Summary of the method: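 Measures mRNA induction of an Sp1-linked reporter in HepG2 cells 24 h post-dosing. Multiplexed reporters read by RT-PCR and capillary electrophoresis; DMSO serves as negative control and baseline.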

[15] = ATG_SREBP_CIS: Attagene CIS-FACTORIAL HepG2 Assay for human Sterol Regulatory Element Binding (SREBP) (AID 2282962); conditions: HepG2 Attagene cis-factorial SREBP reporter, mRNA; actives raise or lower the signal
Summary of the method: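 mRNA induction of transfected cis-promoter reporters in HepG2 cells, 24 h post-dose. Detection: RT-PCR with 6-FAM-labelled products, HpaI digest, capillary electrophoresis. DMSO served as negative control and baseline.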

[16] = biological target: Signal transducer and activator of transcription 3 (Homo sapiens) (UniProt P40763); assay: ATG_STAT3_CIS: Attagene CIS-FACTORIAL HepG2 Assay for human Signal Transducer and Activator of Transcription 3 (STAT3) (AID 2282963); conditions: HepG2, Attagene cis-factorial STAT3 reporter transcription; actives raise or lower the signal
Chain of Signal transducer and activator of transcription 3 (Homo sapiens) (P40763 whole entry, looked up): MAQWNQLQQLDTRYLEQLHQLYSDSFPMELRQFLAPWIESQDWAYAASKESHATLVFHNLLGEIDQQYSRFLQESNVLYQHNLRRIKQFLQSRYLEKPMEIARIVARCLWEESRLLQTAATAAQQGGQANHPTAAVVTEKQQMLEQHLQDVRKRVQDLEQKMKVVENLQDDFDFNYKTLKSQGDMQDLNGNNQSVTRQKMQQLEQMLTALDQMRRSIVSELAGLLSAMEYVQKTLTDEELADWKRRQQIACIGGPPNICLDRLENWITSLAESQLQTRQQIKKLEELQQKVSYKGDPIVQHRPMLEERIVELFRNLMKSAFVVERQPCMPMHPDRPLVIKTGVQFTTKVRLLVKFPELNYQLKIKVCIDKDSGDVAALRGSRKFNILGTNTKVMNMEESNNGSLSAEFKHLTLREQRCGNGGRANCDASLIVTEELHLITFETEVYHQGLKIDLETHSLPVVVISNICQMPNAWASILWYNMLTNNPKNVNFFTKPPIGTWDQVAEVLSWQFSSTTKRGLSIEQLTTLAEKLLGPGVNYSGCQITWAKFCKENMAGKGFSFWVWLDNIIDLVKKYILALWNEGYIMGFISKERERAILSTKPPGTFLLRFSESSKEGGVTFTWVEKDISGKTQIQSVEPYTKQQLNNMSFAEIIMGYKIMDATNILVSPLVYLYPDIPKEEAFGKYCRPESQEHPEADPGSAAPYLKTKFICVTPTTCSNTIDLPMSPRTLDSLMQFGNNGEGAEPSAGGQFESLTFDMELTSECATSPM
Summary of the method: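 After a 24 h compound incubation, total RNA from MRTU-transfected HepG2 cells was converted to cDNA and reporter sequences PCR-amplified, labelled and profiled by capillary electrophoresis. Gain and loss of signal were referenced to DMSO.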

[17] = ATG_TA_CIS: Attagene CIS-FACTORIAL HepG2 Assay for human TA Basal Promoter (AID 2282964); conditions: HepG2 Attagene CIS-factorial TA basal promoter reporter; actives raise or lower the signal
Summary of the method: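 HepG2 cells transiently transfected with multiplexed cis-promoter reporter units, dosed 24 h. Reporter mRNA measured by RT-PCR, 6-FAM labelling, HpaI digestion and capillary electrophoresis; bidirectional fit versus DMSO baseline, serving as background control.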

[18] = ATG_TCF_b_cat_CIS: Attagene CIS-FACTORIAL HepG2 Assay for human T-Cell-Factor with beta-catenin (TCF/b-cat) (AID 2282965); conditions: HepG2 TCF/beta-catenin cis-reporter transcription, actives raise or lower the signal
Summary of the method: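 Measured: reporter mRNA in HepG2 transiently transfected with cis-promoter reporter units, 24 h after chemical addition. Fitting was bidirectional, DMSO as negative control.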

[19] = ATG_TAL_CIS: Attagene CIS-FACTORIAL HepG2 Assay for human TAL Basal Promoter (AID 2282966); conditions: HepG2 Attagene cis-factorial TAL promoter reporter; actives raise or lower the signal;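 further: background control endpoint measuring basal TAL promoter reporter mRNA not a specific factor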
Summary of the method: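 HepG2 cells were transiently transfected with promoter-driven multiplexed reporter units and dosed for 24 h. Reporter mRNA was measured by RT-PCR with capillary electrophoresis fluorescence; bidirectional fits used DMSO as baseline, serving as a background control.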

[20] = ATG_PBREM_CIS: Attagene CIS-FACTORIAL HepG2 Assay for human Phenobarbital-responsive Enhancer Module (PBREM) (AID 2282955); conditions: HepG2 PBREM cis-reporter, Attagene multiplexed transcription; actives raise or lower the signal
Summary of the method: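 HepG2, transient MRTU transfection, 24 h dosing; RNA → oligo(dT) RT → PCR → 6-FAM extension → HpaI → CE. Bidirectional fit vs DMSO.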

Measured: AC50

CCOP(=O)(CN(CCO)CCO)OCC
not listed: [20]
inactive: all other assays above

COP(=S)(OC)Oc1cc(Cl)c(Cl)cc1Cl
active: [10] 26.7 µM | [11] 26.6 µM
not listed: [12]
inactive: all other assays above

COP(=S)(OC)Oc1ccc(S(=O)(=O)N(C)C)cc1
active: [8] 69 µM | [10] 26.8 µM
not listed: [11]
inactive: all other assays above

O=C(Cc1ccccc1)c1ccccc1
active: [10] 27.2 µM
not listed: [11]
inactive: all other assays above

C=CC(=O)N(C)C
not listed: [20]
inactive: all other assays above

CCOC(=O)/C=C(C)/C=C/C[C@@H](C)CCCC(C)C
inactive: [2] | [4] | [9] | [11] | [13] | [14] | [17] | [18] | [19]
active: [1] 74.7 µM | [3] 157 µM | [5] 24.4 µM | [6] 176 µM | [7] 62.9 µM | [8] 174 µM | [20] 182 µM | [10] 2.55 µM | [15] 124 µM | [16] 176 µM

O=C1C(Cl)=C(Cl)C(=O)c2ccccc21
active: [7] 13.6 µM
not listed: [20]
inactive: all other assays above

ClC(Cl)=C(Cl)C(Cl)=C(Cl)Cl
active: [1] 165 µM | [2] 100 µM | [7] 144 µM | [8] 152 µM | [10] 130 µM | [14] 160 µM | [15] 156 µM | [18] 40.4 µM
not listed: [20]
inactive: all other assays above

CC(=O)OC(c1ccccc1)C(Cl)(Cl)Cl (stereo not given)
active: [10] 48.6 µM
not listed: [20]
inactive: all other assays above

C=CC#N
not listed: [11] | [19]
inactive: all other assays above

Cl/C=C\C[N+]12CN3CN(CN(C3)C1)C2
active: [2] 100 µM | [7] 158 µM | [10] 45.2 µM | [18] 26 µM
not listed: [11]
inactive: all other assays above

Nc1ncc([N+](=O)[O-])s1
not listed: [20]
inactive: all other assays above

COP(=S)(OC)Oc1c(Cl)cc(C)cc1Cl
active: [8] 27.1 µM | [10] 4.62 µM
not listed: [12]
inactive: all other assays above

CNC
not listed: [20]
inactive: all other assays above

Source: PubChem BioAssay (EPA / NIEHS)
